Values joined by “and” are separate entries in the source; they are usually repeats but may differ in a detail not shown here. Equal values may be shown once. Records with an inconclusive call do not appear. The source holds several records for some structures; these can differ, active in one and inactive in another. Active and inactive are the calls of the source. Unless noted, the call rests on the fitted dose curve; in most records, active means well fitted curve in the direction sought with a large enough effect in the repeat runs; inconclusive means weak or mixed curves; inactive means no such curve, though single readings can be large; an effect the other way counts as inactive or inconclusive.
What was measured:
[1] = biological target: Aryl hydrocarbon receptor (Homo sapiens) (UniProt P35869); test: qHTS assay to identify small molecule that activate the aryl hydrocarbon receptor (AhR) signaling pathway (AID 743085);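 further: HG2L7.5c1 human HepG2 liver cells with stably integrated DRE-driven firefly reporter; series mostly up to about 70 µM; nearly all actives have a fitted effect of over 15% in size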
Outline: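 Steps: seed HepG2-AhR-luc cells; allow 5 h at 37C; pin-transfer test compound or vehicle; incubate 24 h at 37C; add viability dye (30 min, 37C) and read fluorescence; add luciferase substrate (30 min, RT) and read luminescence.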

[2] = qHTS assay to identify small molecule that activate the aryl hydrocarbon receptor (AhR) signaling pathway - cell viability counter screen (AID 743086);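 further: HepG2 liver cells carrying the AhR DRE luciferase reporter; series mostly up to about 70 µM; nearly all actives have a fitted effect of over 45% in size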
Outline: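 Cytotoxicity counter screen: CellTiter-Fluor signal (30 min, 37 C) in 4000 HepG2 cells/well carrying the DRE-luciferase reporter, following 24 h compound exposure at 37 C.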

[3] = biological target: Peroxisome proliferator-activated receptor gamma (Homo sapiens) (UniProt P37231); test: qHTS assay to identify small molecule agonists of the peroxisome proliferator-activated receptor gamma (PPARg) signaling pathway (AID 743094; active means well fitted activation curve with a large enough effect in the signal ratio in the repeat runs, not every such curve was filed as active; the % refers to the signal ratio; further: potency means the concentration at half of the fitted maximal effect)
Outline: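 Quantitative HTS agonist mode: stable HEK293H line with UAS-beta-lactamase reporter under PPARg control, 17 h compound exposure at 37C, fluorescence after 1 h FRET substrate loading at room temperature.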

[4] = biological target: Peroxisome proliferator-activated receptor gamma (Homo sapiens) (UniProt P37231); test: qHTS assay to identify small molecule antagonists of the peroxisome proliferator-activated receptor gamma (PPARg) signaling pathway (AID 743191; calls by dose curve; further: series mostly up to about 63 µM; nearly all actives have a fitted effect of over 30% in size)
Outline: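 Beta-lactamase reporter under UAS control in HEK293H PPARg-bla cells; compound treatment 17 h at 37C. Read-out: fluorescence intensity after 1 h room-temperature incubation with LiveBLAzer B/G FRET substrate.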

[5] = qHTS assay for small molecule agonists of the antioxidant response element (ARE) signaling pathway - cell viability counter screen (AID 743203; calls by dose curve; further: nearly all actives have a fitted effect of over 55% in size; further: potency means the concentration at half of the fitted maximal effect)
Outline: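 Seeded at 2,000 cells/well, ARE-bla HepG2 cells were incubated 5 hrs before compound addition. After 16 hrs of treatment at 37C with 5% CO2, CellTiter-Glo reagent was added and luminescence read 30 min later.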

[6] = qHTS assay for small molecule activators of the heat shock response signaling pathway - cell viability counter screen (AID 743209); further: nearly all actives have a fitted effect of over 50% in size; further: potency means the concentration at half of the fitted maximal effect
Outline: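 First, HSE-bla HeLa cells were seeded at 1500 cells/well and kept overnight at 37 C. Next, compounds were pinned in and incubated 5 h. After the FRET substrate step, CellTiter-Glo was added and luminescence read 30 min later.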

[7] = qHTS assay to identify small molecule agonists of the peroxisome proliferator-activated receptor delta (PPARd) signaling pathway - cell viability counter screen (AID 743211); further: nearly all actives have a fitted effect of over 55% in size; further: potency means the concentration at half of the fitted maximal effect
Outline: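 Viability of GeneBLAzer PPARd UAS-bla HEK293H cells was assessed after 17 h compound incubation at 37C, using CellTiter-Glo reagent added after the reporter read and luminescence recorded 30 min later.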

[8] = biological target: Peroxisome proliferator-activated receptor delta (Homo sapiens) (UniProt Q03181); test: qHTS assay to identify small molecule agonists of the peroxisome proliferator-activated receptor delta (PPARd) signaling pathway (AID 743212; calls by dose curve)
Outline: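 HEK293H PPARd-bla cells; 5 h preincubation 37 C/5% CO2; compound (DMSO) 37 C; LiveBLAzer B/G FRET substrate 2 h RT; fluorescence intensity.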

[9] = qHTS assay to identify small molecule antagonists of the peroxisome proliferator-activated receptor delta (PPARd) signaling pathway - cell viability counter screen (AID 743213); further: nearly all actives have a fitted effect of over 50% in size
Outline: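 CellTiter-Glo was added to PPARd-bla HEK293H wells following 17 h compound treatment in the presence of 300 nM L165041. Luminescence was recorded after 30 min at room temperature.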

[10] = qHTS assay to identify small molecule antagonists of the farnesoid-X-receptor (FXR) signaling pathway - cell viability counter screen (AID 743221; active means well fitted cell-killing curve with a large enough effect in the repeat runs, not every such curve was filed as active; further: nearly all actives have a fitted effect of over 50% in size)
Outline: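 Quantitative HTS of the Tox21 10K library run in parallel with the beta-lactamase reporter read. HEK 293T cells carrying a UAS-driven bla reporter got compound and 50 uM CDCA (final) for 16 h; ATP-based luminescence followed.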

[11] = biological target: Vitamin D3 receptor (Homo sapiens) (UniProt P11473); test: qHTS assay to identify small molecule agonists of the vitamin D receptor (VDR) signaling pathway (AID 743222; calls by dose curve)
Outline: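 Quantitative HTS agonist-mode screen: compounds in DMSO were pin-transferred onto VDR-bla cells and incubated 16 h at 37C, 5% CO2. Reporter activity was detected with LiveBLAzer B/G FRET substrate after 2 h at room temperature.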

[12] = biological target: Vitamin D3 receptor (Homo sapiens) (UniProt P11473); test: qHTS assay to identify small molecule antagonists of the vitamin D receptor (VDR) signaling pathway (AID 743223; active means well fitted inhibition curve with a large enough effect in the signal ratio in the repeat runs, not every such curve was filed as active; the % refers to the signal ratio)
Outline: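 Fluorescence from LiveBLAzer B/G FRET substrate, read after 2 h at room temperature, reflects beta-lactamase reporter activity in VDR-bla cells treated 16 h at 37C with compounds and agonist 1alpha,25-dihydroxyvitamin D3 (3 nM final).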

[13] = qHTS assay to identify small molecule antagonists of the peroxisome proliferator-activated receptor gamma (PPARg) signaling pathway - cell viability counter screen (AID 743194); settings: Potency: co-treated with 50 nM rosiglitazone; further: nearly all actives have a fitted effect of over 55% in size
Outline: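 Viability was measured as CellTiter-Glo luminescence in GeneBLAzer PPARg UAS-bla HEK293H cells. These cells had been exposed 17 h at 37 C to compounds together with rosiglitazone at 50 nM final, with the beta-lactamase readout taken in the same wells.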

[14] = qHTS assay for small molecule activators of the heat shock response signaling pathway (AID 743210; active means well fitted activation curve with a large enough effect in the signal ratio in the repeat runs, with a control signal flat, not every such curve was filed as active; the % refers to the signal ratio;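 further: HeLa cells with beta-lactamase reporter driven by heat shock elements; series mostly up to about 63 µM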)
Outline: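 HeLa HSE-bla cells, overnight plating; cpd in DMSO 5 h, 37 C; LiveBLAzer B/G FRET substrate 2.5 h RT; fluorescence intensity read.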

[15] = biological target: Peroxisome proliferator-activated receptor delta (Homo sapiens) (UniProt Q03181); test: qHTS assay to identify small molecule antagonists of the peroxisome proliferator-activated receptor delta (PPARd) signaling pathway (AID 743215; active means well fitted inhibition curve with a large enough effect in the signal ratio in the repeat runs, not every such curve was filed as active; the % refers to the signal ratio;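 further: cells stimulated with agonist L165041 at 300 nM final during compound exposure; series mostly up to about 62 µM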)
Outline: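 Inhibition of L165041-driven (300 nM final) PPARd signaling is scored in HEK293H UAS-bla cells. Exposure lasts 17 h at 37 C; beta-lactamase activity is then read by FRET substrate fluorescence after 2 h at room temperature.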

[16] = qHTS assay to identify small molecule agonists of the farnesoid-X-receptor (FXR) signaling pathway - cell viability counter screen (AID 743218); further: nearly all actives have a fitted effect of over 45% in size; further: potency means the concentration at half of the fitted maximal effect
Outline: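 Cytotoxicity counter-screen run in parallel, same wells: FXR-UAS-bla HEK 293T cells dosed 16 h at 37 C, viability read by CellTiter-Glo luminescence after 30 min at room temperature.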

[17] = qHTS assay to identify small molecule agonists of the vitamin D receptor (VDR) signaling pathway - cell viability counter screen (AID 743224); further: nearly all actives have a fitted effect of over 50% in size; further: potency means the concentration at half of the fitted maximal effect; on activity change, negative = cytotoxicity: series mostly up to about 63 µM
Outline: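 Viability is measured in the same wells as the VDR-bla reporter assay: after 16 h compound treatment and 2 h substrate loading, CellTiter-Glo is added and luminescence read 30 min later.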

[18] = qHTS assay for small molecule agonists of the antioxidant response element (ARE) signaling pathway (AID 743202; active means well fitted activation curve with a large enough effect in the signal ratio in the repeat runs, not every such curve was filed as active; the % refers to the signal ratio; further: potency means the concentration at half of the fitted maximal effect)
Outline: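 Quantitative high-throughput format in HepG2 cells bearing an integrated ARE-beta-lactamase reporter. Compound exposure lasted 16 h at 37 C, and fluorescence was read 2 h after adding LiveBLAzer B/G substrate at room temperature.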

[19] = biological target: Bile acid receptor (Homo sapiens) (UniProt Q96RI1); test: qHTS assay to identify small molecule antagonists of the farnesoid-X-receptor (FXR) signaling pathway (AID 743217; active means well fitted inhibition curve with a large enough effect in the signal ratio in the repeat runs, not every such curve was filed as active; the % refers to the signal ratio)
Outline: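 Antagonist mode against 50 uM (final) chenodeoxycholic acid stimulation in FXR-bla HEK 293T cells, 16 h at 37 °C. Inhibition detected as reduced beta-lactamase activity via LiveBLAzer B/G FRET fluorescence after 2 h at room temperature.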

[20] = biological target: Bile acid receptor (Homo sapiens) (UniProt Q96RI1); test: qHTS assay to identify small molecule agonists of the farnesoid-X-receptor (FXR) signaling pathway (AID 743220; active means well fitted activation curve with a large enough effect in the signal ratio in the repeat runs, not every such curve was filed as active; the % refers to the signal ratio)
Outline: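 Beta-lactamase reporter under UAS control in GeneBLAzer FXR HEK 293T cells (5000/well) measured with LiveBLAzer FRET substrate after 2 h at room temperature. Compound exposure lasted 16 h at 37C.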
On the % scale 0 is the no-effect control and ±100 the full control effect.

Chain of Peroxisome proliferator-activated receptor gamma (Homo sapiens) (P37231 whole entry, looked up): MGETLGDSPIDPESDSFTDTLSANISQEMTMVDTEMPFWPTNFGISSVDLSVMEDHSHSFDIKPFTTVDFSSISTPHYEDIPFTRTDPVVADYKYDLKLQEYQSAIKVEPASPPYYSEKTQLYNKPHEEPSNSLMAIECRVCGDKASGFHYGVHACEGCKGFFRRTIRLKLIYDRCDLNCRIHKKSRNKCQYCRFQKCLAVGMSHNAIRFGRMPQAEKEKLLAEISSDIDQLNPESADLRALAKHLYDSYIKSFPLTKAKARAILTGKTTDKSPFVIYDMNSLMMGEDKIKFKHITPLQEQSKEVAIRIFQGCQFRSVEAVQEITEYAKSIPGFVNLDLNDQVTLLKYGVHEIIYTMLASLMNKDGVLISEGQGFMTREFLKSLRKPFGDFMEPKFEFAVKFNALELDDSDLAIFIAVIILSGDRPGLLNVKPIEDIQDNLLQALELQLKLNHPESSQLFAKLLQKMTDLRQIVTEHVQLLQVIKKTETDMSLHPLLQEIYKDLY
Chain of Bile acid receptor (Homo sapiens) (Q96RI1 whole entry, looked up): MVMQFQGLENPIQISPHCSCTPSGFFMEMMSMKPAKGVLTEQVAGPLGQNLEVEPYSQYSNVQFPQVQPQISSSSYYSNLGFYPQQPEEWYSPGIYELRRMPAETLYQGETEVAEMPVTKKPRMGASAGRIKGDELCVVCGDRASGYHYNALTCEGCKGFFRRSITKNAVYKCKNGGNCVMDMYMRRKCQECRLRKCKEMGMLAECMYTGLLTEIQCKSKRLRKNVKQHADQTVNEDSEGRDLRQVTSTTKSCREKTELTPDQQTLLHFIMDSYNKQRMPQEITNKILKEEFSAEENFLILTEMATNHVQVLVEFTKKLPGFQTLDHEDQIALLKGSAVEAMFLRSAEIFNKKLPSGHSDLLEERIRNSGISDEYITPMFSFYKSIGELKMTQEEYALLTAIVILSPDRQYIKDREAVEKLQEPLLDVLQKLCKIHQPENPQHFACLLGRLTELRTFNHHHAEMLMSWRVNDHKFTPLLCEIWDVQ
Chain of Peroxisome proliferator-activated receptor delta (Homo sapiens) (Q03181 whole entry, looked up): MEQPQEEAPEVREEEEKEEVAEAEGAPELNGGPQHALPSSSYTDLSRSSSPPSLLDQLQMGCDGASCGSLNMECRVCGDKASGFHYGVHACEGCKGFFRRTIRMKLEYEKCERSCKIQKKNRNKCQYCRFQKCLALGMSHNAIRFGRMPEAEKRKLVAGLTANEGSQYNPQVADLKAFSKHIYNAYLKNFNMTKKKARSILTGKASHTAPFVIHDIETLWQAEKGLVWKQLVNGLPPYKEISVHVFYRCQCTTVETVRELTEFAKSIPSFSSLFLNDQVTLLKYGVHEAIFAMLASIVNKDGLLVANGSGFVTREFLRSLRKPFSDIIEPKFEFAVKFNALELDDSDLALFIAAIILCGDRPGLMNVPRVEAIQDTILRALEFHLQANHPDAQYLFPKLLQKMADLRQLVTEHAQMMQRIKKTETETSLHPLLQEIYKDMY
Chain of Vitamin D3 receptor (Homo sapiens) (P11473 whole entry, looked up): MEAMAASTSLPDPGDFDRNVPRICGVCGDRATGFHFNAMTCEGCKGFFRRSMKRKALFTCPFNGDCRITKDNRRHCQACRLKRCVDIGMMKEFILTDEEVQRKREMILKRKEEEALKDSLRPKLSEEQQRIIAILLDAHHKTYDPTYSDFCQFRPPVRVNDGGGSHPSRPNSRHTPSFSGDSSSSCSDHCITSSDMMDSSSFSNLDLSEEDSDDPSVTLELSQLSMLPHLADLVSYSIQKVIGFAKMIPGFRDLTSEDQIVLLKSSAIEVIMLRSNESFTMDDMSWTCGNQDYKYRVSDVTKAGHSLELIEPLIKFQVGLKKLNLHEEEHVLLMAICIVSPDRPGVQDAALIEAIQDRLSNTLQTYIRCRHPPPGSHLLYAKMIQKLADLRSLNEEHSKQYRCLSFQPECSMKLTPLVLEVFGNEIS
Chain of Aryl hydrocarbon receptor (Homo sapiens) (P35869 whole entry, looked up): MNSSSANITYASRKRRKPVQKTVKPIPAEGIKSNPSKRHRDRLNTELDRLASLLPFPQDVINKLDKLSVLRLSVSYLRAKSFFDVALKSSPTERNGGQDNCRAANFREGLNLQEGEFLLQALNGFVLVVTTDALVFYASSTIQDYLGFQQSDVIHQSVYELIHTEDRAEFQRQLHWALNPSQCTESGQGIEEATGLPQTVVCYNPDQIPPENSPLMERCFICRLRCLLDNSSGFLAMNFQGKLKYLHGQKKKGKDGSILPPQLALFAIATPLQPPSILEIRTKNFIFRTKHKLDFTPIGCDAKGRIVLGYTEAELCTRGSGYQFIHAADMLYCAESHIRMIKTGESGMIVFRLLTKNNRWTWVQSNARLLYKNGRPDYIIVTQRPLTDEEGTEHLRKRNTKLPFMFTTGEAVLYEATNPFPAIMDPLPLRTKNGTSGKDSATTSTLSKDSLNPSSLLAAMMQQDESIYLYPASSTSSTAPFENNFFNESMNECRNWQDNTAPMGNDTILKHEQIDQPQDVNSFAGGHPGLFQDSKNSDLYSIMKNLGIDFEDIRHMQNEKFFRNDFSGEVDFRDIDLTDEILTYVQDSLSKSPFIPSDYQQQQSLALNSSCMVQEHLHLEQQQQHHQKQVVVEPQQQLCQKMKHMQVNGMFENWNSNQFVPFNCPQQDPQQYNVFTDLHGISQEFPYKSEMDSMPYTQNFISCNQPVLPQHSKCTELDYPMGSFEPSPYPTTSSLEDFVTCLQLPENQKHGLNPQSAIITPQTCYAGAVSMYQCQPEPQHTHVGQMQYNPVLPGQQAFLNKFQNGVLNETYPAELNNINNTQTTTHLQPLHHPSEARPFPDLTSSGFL

CCCCCCCCCCCCN=C(N)N
inactive: activation [1] -0.0242% [at 3.79 µM] | viability change, negative = cytotoxic [2] -4.27% [at 3.79 µM] | activation [3] 0.522% [at 3.17 µM] | ratio activity, negative = inhibition [4] -16.9% [at 2.7 µM] | viability change, negative = cytotoxic [5] -8.9% [at 3.74 µM] | activity change, negative = cytotoxicity [6] -18.4% [at 2.7 µM] | activity change, negative = cytotoxicity [7] -26.8% [at 2.7 µM] | activation [8] 6.16% [at 2.7 µM] | viability change, negative = cytotoxic [9] -15.8% [at 2.83 µM] | activity change, negative = cytotoxicity [10] -27.4% [at 2.69 µM] | activation [11] -0.533% [at 2.71 µM] | activity change, negative = inhibition [12] 3.88% [at 3.11 µM]

COc1cc(CC(C)N)c(OC)cc1Br (configuration not stated)
inactive: Potency [1] | Potency [2] | Potency [3] | Potency [13] | Potency [5] | Potency [6] | Potency [14] | outcome [8] | Potency [15] | Potency [16] | Potency [10]

CCc1ccccc1N
inactive: Potency [1] | Potency [2] | Potency [3] | Potency [4] | Potency [5] | Potency [6] | Potency [14] | Potency [7] | outcome [8] | Potency [15] | Potency [16] | Potency [10] | outcome [11] | Potency [12] | Potency [17]

COP(=O)(OC)OC(Br)C(Cl)(Cl)Br (configuration not stated)
inactive: Potency [1] | Potency [2] | Potency [6] | Potency [14] | outcome [8] | Potency [16] | Potency [10] | outcome [11] | Potency [12]
active: Potency [3] 54.9 µM | Potency [18] 19.4 µM and 9.69 µM

OC[P+](CO)(CO)CO
inactive: Potency [1] | Potency [2] | Potency [3] | Potency [13] | Potency [6] | Potency [14] | Potency [7] | outcome [8] | Potency [9] | Potency [16] | Potency [10] | outcome [11] | Potency [12]
55.6 µM (active) and inactive: Potency [17]
active: Potency [18] 12.3 µM and 8.63 µM

CC1(C)CC(=O)CC(C)(C)N1[O]
inactive: Potency [1] | Potency [2] | Potency [3] | Potency [5] | Potency [6] | Potency [14] | Potency [7] | outcome [8] | Potency [9] | Potency [15] | Potency [19] | Potency [16] | outcome [20] | Potency [10] | outcome [11] | Potency [12] | Potency [17]

O=C(Cc1ccccc1)OCCc1ccccc1
inactive: Potency [1] | Potency [2] | Potency [3] | Potency [13] | Potency [18] | Potency [5] | Potency [6] | Potency [14] | Potency [7] | outcome [8] | Potency [9] | Potency [15] | Potency [16] | outcome [11]

O=C(O)COc1cc(Cl)c(Cl)cc1Cl
inactive: Potency [1] | Potency [2] | Potency [3] | Potency [13] | Potency [5] | Potency [6] | Potency [14] | Potency [7] | Potency [9] | Potency [15] | Potency [19] | Potency [16] | outcome [20] | Potency [10] | outcome [11] | Potency [12]

O=C(NCNC(=O)NC1C(=O)NC(=O)N1CO)NC1C(=O)NC(=O)N1CO (configuration not stated)
inactive: Potency [1] | Potency [2] | Potency [3] | Potency [4] | Potency [5] | Potency [6] | Potency [14] | Potency [7] | outcome [8] | Potency [9] | Potency [19] | Potency [16] | outcome [20] | Potency [10] | Potency [17]

O=C(CCl)CCl
active: Potency [18] 14.2 µM | Potency [5] 19.3 µM
inactive: Potency [1] | Potency [2] | Potency [14] | outcome [8] | Potency [9] | Potency [15] | Potency [10] | outcome [11] | Potency [12] | Potency [17]
inactive and 54.9 µM (active): Potency [7] | Potency [16]
inactive and 12.3 µM (active): Potency [6]

O=C1CC[C@@]2(O)[C@H]3Cc4ccc(O)c5c4[C@@]2(CCN3CC2CC2)[C@H]1O5
inactive: Potency [1] | Potency [2] | Potency [13] | Potency [5] | Potency [6] | Potency [14] | Potency [7] | Potency [9] | Potency [19] | Potency [16] | outcome [20] | Potency [10]

O=C(O)c1cc(I)cc(I)c1I
inactive: Potency [1] | Potency [2] | Potency [6] | Potency [14] | Potency [7] | outcome [8] | Potency [9] | Potency [15] | Potency [19] | Potency [16] | outcome [20] | Potency [10] | outcome [11] | Potency [17]

Source: PubChem BioAssay (Tox21)
